Tests used:
Assay in all cases: DAPPL (digital affinity profiling via proximity ligation, sequencing); 10 mM Tris-HCl pH 7.5, 50 mM NaCl, 1 mM DTT, 4% glycerol, room temperature, 30 min; GST-TFs on glutathione beads, 16-mer random dsDNA library, 0.1% formaldehyde crosslink after washing; high values mean tight binding
[1] = target: T1, FEV (Homo sapiens, UniProt Q99581 1-238); settings: protein: recombinant; tags: N-terminal GST; dsDNA, one strand shown
T1 sequence: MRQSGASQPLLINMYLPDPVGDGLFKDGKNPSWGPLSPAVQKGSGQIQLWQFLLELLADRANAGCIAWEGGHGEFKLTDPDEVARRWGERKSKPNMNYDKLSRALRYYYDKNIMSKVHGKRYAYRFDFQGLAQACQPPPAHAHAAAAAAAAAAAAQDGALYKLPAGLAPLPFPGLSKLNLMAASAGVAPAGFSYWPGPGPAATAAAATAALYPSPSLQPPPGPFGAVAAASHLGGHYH
Summary of the method: (§1)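 Human transcription factors carrying a GST fusion were produced in yeast, bound to glutathione beads, tagged with DNA barcodes and pooled together with a tag-only sample. Each pool was held with 200 nmole of a random double-stranded 16-mer DNA library in Tris/NaCl/DTT/glycerol buffer for 30 min at room temperature, then washed, crosslinked in 0.1% formaldehyde, proximity-ligated with BsaI/T4 ligase (1 h, 37 °C), PCR-amplified and sequenced on an Illumina NextSeq500. Binding signal is the read frequency of each hexamer for a given factor divided by its frequency in the tag-only sample.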

[2] = target: ETV5 (Homo sapiens, UniProt P41161 1-510); settings: protein: recombinant; tags: N-terminal GST; dsDNA, one strand shown
Chain of ETV5 (P41161 whole entry): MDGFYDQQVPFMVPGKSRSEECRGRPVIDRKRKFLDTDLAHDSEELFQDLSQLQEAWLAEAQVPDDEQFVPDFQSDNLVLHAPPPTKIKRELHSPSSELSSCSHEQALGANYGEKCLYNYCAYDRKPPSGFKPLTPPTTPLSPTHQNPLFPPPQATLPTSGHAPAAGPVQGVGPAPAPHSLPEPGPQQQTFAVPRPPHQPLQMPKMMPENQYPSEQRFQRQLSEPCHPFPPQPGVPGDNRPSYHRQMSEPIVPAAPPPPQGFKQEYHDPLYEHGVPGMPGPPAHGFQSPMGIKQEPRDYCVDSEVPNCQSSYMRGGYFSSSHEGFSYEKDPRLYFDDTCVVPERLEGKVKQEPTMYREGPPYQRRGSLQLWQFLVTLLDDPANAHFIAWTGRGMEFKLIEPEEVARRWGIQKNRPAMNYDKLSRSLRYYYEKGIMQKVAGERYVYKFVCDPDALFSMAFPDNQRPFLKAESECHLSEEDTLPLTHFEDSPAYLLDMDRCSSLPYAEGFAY
Summary of the method: as §1

[3] = target: HSF1 (Homo sapiens, UniProt Q00613 1-529); settings: protein: recombinant; tags: N-terminal GST; chain copies: 3; dsDNA, one strand shown
Chain of HSF1 (Q00613 whole entry): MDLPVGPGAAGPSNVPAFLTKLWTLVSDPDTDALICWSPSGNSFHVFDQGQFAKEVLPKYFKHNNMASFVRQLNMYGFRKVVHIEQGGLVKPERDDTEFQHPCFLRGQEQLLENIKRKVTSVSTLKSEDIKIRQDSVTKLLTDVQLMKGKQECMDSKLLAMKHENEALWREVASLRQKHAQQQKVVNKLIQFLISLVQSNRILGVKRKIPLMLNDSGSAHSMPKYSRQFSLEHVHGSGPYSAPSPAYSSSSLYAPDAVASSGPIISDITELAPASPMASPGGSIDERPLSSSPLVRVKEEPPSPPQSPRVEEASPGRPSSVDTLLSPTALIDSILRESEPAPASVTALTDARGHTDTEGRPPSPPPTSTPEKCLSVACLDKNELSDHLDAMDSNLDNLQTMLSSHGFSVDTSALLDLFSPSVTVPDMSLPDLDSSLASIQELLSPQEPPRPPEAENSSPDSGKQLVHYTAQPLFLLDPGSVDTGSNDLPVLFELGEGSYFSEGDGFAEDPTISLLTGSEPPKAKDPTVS
Summary of the method: as §1

[4] = target: T2, SPIC (Homo sapiens, UniProt Q8N5J4 1-248); settings: protein: recombinant; tags: N-terminal GST; dsDNA, one strand shown
T2 sequence: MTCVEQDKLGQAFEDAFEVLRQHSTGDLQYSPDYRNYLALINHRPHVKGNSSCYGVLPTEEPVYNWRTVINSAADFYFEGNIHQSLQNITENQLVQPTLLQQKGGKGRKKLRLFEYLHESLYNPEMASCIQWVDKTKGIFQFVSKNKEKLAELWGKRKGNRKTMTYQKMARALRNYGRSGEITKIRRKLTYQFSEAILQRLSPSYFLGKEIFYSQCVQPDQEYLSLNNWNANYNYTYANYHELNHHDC
Summary of the method: as §1

[5] = target: ELF4 (Homo sapiens, UniProt Q99607 1-663); settings: protein: recombinant; tags: N-terminal GST; dsDNA, one strand shown
Chain of ELF4 (Q99607 whole entry): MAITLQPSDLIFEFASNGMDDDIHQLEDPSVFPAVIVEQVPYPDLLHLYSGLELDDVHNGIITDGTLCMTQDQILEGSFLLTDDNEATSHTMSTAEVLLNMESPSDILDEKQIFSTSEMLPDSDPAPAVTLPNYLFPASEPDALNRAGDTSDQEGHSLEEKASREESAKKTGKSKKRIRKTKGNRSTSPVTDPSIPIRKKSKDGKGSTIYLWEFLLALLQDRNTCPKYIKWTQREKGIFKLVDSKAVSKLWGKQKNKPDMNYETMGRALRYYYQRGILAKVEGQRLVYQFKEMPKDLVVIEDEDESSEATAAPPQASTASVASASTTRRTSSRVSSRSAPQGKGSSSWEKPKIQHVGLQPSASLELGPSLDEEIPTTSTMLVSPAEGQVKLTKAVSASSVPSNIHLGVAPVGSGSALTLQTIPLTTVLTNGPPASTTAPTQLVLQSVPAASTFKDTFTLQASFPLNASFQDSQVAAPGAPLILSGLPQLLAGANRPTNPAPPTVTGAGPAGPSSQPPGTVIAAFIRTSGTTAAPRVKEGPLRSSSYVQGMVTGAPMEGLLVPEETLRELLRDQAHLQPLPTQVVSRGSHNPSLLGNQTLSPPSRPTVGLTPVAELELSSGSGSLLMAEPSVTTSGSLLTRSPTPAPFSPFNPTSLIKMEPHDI
Summary of the method: as §1

[6] = target: T3, ELK4 (Homo sapiens, UniProt P28324-2 1-405); settings: protein: recombinant; tags: N-terminal GST; dsDNA, one strand shown
T3 sequence: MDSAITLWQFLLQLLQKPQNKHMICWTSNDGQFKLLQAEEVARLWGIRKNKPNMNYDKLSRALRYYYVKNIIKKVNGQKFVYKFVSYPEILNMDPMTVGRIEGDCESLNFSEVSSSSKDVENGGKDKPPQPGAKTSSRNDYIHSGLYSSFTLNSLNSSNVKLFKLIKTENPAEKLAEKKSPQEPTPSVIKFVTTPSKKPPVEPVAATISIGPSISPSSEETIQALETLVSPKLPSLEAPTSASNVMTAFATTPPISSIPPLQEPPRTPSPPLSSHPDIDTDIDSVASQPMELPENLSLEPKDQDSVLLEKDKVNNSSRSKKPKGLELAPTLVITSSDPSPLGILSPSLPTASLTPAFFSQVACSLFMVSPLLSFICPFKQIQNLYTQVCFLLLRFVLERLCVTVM
Summary of the method: as §1

[7] = target: T4, ETV2 (Homo sapiens, UniProt O00321 1-342); settings: protein: recombinant; tags: N-terminal GST; dsDNA, one strand shown
T4 sequence: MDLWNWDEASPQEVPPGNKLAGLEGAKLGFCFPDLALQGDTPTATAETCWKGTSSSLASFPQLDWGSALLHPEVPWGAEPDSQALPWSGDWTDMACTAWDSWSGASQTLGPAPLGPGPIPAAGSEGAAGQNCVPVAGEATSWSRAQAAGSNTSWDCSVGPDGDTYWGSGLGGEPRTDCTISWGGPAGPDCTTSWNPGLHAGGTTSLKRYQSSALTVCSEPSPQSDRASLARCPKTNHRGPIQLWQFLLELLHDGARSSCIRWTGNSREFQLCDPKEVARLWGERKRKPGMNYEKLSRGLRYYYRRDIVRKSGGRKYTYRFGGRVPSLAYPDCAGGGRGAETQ
Summary of the method: as §1

[8] = target: T5, ELF3 (Homo sapiens, UniProt P78545 1-371); settings: protein: recombinant; tags: N-terminal GST; dsDNA, one strand shown
T5 sequence: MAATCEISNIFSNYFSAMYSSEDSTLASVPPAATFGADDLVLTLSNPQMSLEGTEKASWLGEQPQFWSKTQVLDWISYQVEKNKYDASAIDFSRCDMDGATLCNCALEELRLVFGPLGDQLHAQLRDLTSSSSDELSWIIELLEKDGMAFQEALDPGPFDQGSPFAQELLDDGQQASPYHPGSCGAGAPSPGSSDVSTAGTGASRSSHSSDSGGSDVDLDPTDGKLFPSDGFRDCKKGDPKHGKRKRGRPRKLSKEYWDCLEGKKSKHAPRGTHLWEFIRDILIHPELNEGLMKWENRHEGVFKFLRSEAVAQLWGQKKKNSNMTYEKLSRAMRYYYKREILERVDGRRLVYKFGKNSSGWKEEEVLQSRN
Summary of the method: as §1

[9] = target: CRX (Homo sapiens, UniProt O43186 1-299); settings: protein: recombinant; tags: N-terminal GST; dsDNA, one strand shown
Chain of CRX (O43186 whole entry): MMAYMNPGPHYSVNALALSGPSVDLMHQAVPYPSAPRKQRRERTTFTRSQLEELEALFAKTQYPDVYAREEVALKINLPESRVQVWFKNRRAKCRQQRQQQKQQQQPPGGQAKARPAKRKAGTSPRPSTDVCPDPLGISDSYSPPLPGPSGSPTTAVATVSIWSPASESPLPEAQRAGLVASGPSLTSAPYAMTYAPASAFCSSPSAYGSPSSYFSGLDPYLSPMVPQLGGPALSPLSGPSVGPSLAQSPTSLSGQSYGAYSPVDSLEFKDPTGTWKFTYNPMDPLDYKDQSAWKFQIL
Summary of the method: as §1

[10] = target: ETV1 (Homo sapiens, UniProt P50549 1-477); settings: protein: recombinant; tags: N-terminal GST; dsDNA, one strand shown
Chain of ETV1 (P50549 whole entry): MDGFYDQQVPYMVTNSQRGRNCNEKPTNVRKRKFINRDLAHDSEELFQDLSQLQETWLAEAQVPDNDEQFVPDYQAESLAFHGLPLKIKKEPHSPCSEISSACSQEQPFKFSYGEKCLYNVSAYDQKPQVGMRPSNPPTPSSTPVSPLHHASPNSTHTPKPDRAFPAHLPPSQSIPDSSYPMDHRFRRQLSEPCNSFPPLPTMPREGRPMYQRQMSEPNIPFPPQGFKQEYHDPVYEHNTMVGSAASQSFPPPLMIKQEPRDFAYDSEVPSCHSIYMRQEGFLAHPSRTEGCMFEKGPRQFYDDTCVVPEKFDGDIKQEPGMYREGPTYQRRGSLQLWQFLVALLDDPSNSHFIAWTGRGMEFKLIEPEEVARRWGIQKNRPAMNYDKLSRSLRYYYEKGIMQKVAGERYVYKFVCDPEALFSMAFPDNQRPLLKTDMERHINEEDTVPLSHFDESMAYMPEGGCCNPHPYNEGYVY
Summary of the method: as §1

TAACAC
binding signal [1]: 1.24 fold enrichment (6-mer frequency, TF over GST control)
binding signal [2]: 1.23 fold enrichment (6-mer frequency, TF over GST control)
binding signal [3]: 1.2 fold enrichment (6-mer frequency, TF over GST control)
binding signal [4]: 1.39 fold enrichment (6-mer frequency, TF over GST control)
binding signal [5]: 1.26 fold enrichment (6-mer frequency, TF over GST control)
binding signal [6]: 1.32 fold enrichment (6-mer frequency, TF over GST control)
binding signal [7]: 1.15 fold enrichment (6-mer frequency, TF over GST control)
binding signal [8]: 1.16 fold enrichment (6-mer frequency, TF over GST control)
binding signal [9]: 1.56 fold enrichment (6-mer frequency, TF over GST control)
binding signal [10]: 1.19 fold enrichment (6-mer frequency, TF over GST control)

ATCAAC
binding signal [1]: 1.13 fold enrichment (6-mer frequency, TF over GST control)
binding signal [2]: 1.04 fold enrichment (6-mer frequency, TF over GST control)
binding signal [3]: 1.02 fold enrichment (6-mer frequency, TF over GST control)
binding signal [4]: 1.03 fold enrichment (6-mer frequency, TF over GST control)
binding signal [5]: 1.09 fold enrichment (6-mer frequency, TF over GST control)
binding signal [6]: 1.14 fold enrichment (6-mer frequency, TF over GST control)
binding signal [7]: 1.18 fold enrichment (6-mer frequency, TF over GST control)
binding signal [8]: 1.08 fold enrichment (6-mer frequency, TF over GST control)
binding signal [9]: 1.25 fold enrichment (6-mer frequency, TF over GST control)
binding signal [10]: 1.1 fold enrichment (6-mer frequency, TF over GST control)

TATTCT
binding signal [1]: 1.27 fold enrichment (6-mer frequency, TF over GST control)
binding signal [2]: 1.33 fold enrichment (6-mer frequency, TF over GST control)
binding signal [3]: 2.77 fold enrichment (6-mer frequency, TF over GST control)
binding signal [4]: 1.28 fold enrichment (6-mer frequency, TF over GST control)
binding signal [5]: 1.38 fold enrichment (6-mer frequency, TF over GST control)
binding signal [6]: 1.37 fold enrichment (6-mer frequency, TF over GST control)
binding signal [7]: 1.29 fold enrichment (6-mer frequency, TF over GST control)
binding signal [8]: 1.38 fold enrichment (6-mer frequency, TF over GST control)
binding signal [9]: 1.9 fold enrichment (6-mer frequency, TF over GST control)
binding signal [10]: 1.4 fold enrichment (6-mer frequency, TF over GST control)

CTGGAT
binding signal [1]: 1.38 fold enrichment (6-mer frequency, TF over GST control)
binding signal [2]: 1.4 fold enrichment (6-mer frequency, TF over GST control)
binding signal [3]: 2.19 fold enrichment (6-mer frequency, TF over GST control)
binding signal [4]: 1.34 fold enrichment (6-mer frequency, TF over GST control)
binding signal [5]: 1.35 fold enrichment (6-mer frequency, TF over GST control)
binding signal [6]: 1.35 fold enrichment (6-mer frequency, TF over GST control)
binding signal [7]: 1.41 fold enrichment (6-mer frequency, TF over GST control)
binding signal [8]: 1.41 fold enrichment (6-mer frequency, TF over GST control)
binding signal [9]: 2.05 fold enrichment (6-mer frequency, TF over GST control)
binding signal [10]: 1.47 fold enrichment (6-mer frequency, TF over GST control)

TTACAG
binding signal [1]: 1.14 fold enrichment (6-mer frequency, TF over GST control)
binding signal [2]: 1.2 fold enrichment (6-mer frequency, TF over GST control)
binding signal [3]: 1.44 fold enrichment (6-mer frequency, TF over GST control)
binding signal [4]: 1.3 fold enrichment (6-mer frequency, TF over GST control)
binding signal [5]: 1.26 fold enrichment (6-mer frequency, TF over GST control)
binding signal [6]: 1.37 fold enrichment (6-mer frequency, TF over GST control)
binding signal [7]: 1.14 fold enrichment (6-mer frequency, TF over GST control)
binding signal [8]: 1.38 fold enrichment (6-mer frequency, TF over GST control)
binding signal [9]: 1.85 fold enrichment (6-mer frequency, TF over GST control)
binding signal [10]: 1.2 fold enrichment (6-mer frequency, TF over GST control)

AAACCT
binding signal [1]: 1.08 fold enrichment (6-mer frequency, TF over GST control)
binding signal [2]: 1.13 fold enrichment (6-mer frequency, TF over GST control)
binding signal [3]: 1.15 fold enrichment (6-mer frequency, TF over GST control)
binding signal [4]: 1.09 fold enrichment (6-mer frequency, TF over GST control)
binding signal [5]: 1.16 fold enrichment (6-mer frequency, TF over GST control)
binding signal [6]: 1.2 fold enrichment (6-mer frequency, TF over GST control)
binding signal [7]: 1.19 fold enrichment (6-mer frequency, TF over GST control)
binding signal [8]: 1.19 fold enrichment (6-mer frequency, TF over GST control)
binding signal [9]: 1.24 fold enrichment (6-mer frequency, TF over GST control)
binding signal [10]: 1.15 fold enrichment (6-mer frequency, TF over GST control)

TTGTTT
binding signal [1]: 1.45 fold enrichment (6-mer frequency, TF over GST control)
binding signal [2]: 1.53 fold enrichment (6-mer frequency, TF over GST control)
binding signal [3]: 1.24 fold enrichment (6-mer frequency, TF over GST control)
binding signal [4]: 1.08 fold enrichment (6-mer frequency, TF over GST control)
binding signal [5]: 1.44 fold enrichment (6-mer frequency, TF over GST control)
binding signal [6]: 1.61 fold enrichment (6-mer frequency, TF over GST control)
binding signal [7]: 1.32 fold enrichment (6-mer frequency, TF over GST control)
binding signal [8]: 1.61 fold enrichment (6-mer frequency, TF over GST control)
binding signal [9]: 1.45 fold enrichment (6-mer frequency, TF over GST control)
binding signal [10]: 1.38 fold enrichment (6-mer frequency, TF over GST control)

AAATTT
binding signal [1]: 1.34 fold enrichment (6-mer frequency, TF over GST control)
binding signal [2]: 1.36 fold enrichment (6-mer frequency, TF over GST control)
binding signal [3]: 1.47 fold enrichment (6-mer frequency, TF over GST control)
binding signal [4]: 1.1 fold enrichment (6-mer frequency, TF over GST control)
binding signal [5]: 1.19 fold enrichment (6-mer frequency, TF over GST control)
binding signal [6]: 1.22 fold enrichment (6-mer frequency, TF over GST control)
binding signal [7]: 1.29 fold enrichment (6-mer frequency, TF over GST control)
binding signal [8]: 1.43 fold enrichment (6-mer frequency, TF over GST control)
binding signal [9]: 1.24 fold enrichment (6-mer frequency, TF over GST control)
binding signal [10]: 1.35 fold enrichment (6-mer frequency, TF over GST control)
